Rows were chosen to be rich in hits. Some 3.4% of all compounds tested hit in one or more screens of this group.
GPR151 ag = activators of human GPR151, primary screen, cell-based, PathHunter beta-arrestin, luminescence; G-protein coupled receptor 151 (Homo sapiens), Q8TDV0; actives 1% (n = 650,000); PathHunter beta-arrestin GPR151 cells; activation, % at 11.2 µM; in the data active = activation above about 4.9%;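 note: 0% = median of compound wells and 100% = cells with positive control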
FBW7 activator = FBW7 E3 ligase activators, primary screen, biochemical, AlphaScreen, human | AlphaScreen FBW7–phospho-cyclin E peptide binding, activator screen | normalized activity (activation), % at 26.1 µM | actives 0.13% (n = 650,000) | AID 1259310, 2017; in the data active = normalized activity above about 1.9%;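 note: purified mutant Fbw7 with reduced substrate affinity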
TEAD-YAP block = TEAD-YAP interaction inhibition, primary screen, TEAD-YAP interaction inhibitor project, luminescence, HEK-TIYL cells. TEAD-Gal4/YAP UAS-luciferase luminescence. inhibition, % at 9.12 µM. actives 1.4% (n = 640,000); in the data active = inhibition above about 32%;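 note: 0% = median of test compound wells and 100% = reference inhibitor wells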
MITF primary = MITF inhibitors, primary screen, biochemical, AlphaScreen, human; actives 0.91% (n = 650,000); Microphthalmia-associated transcription factor (Homo sapiens), O75030; AlphaScreen MITF homodimerization, bead proximity signal; inhibition, % at 2.6 µM; in the data active = inhibition above about 50%;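 note: 0% = vehicle wells with protein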
Target sequence (O75030 whole entry, looked up): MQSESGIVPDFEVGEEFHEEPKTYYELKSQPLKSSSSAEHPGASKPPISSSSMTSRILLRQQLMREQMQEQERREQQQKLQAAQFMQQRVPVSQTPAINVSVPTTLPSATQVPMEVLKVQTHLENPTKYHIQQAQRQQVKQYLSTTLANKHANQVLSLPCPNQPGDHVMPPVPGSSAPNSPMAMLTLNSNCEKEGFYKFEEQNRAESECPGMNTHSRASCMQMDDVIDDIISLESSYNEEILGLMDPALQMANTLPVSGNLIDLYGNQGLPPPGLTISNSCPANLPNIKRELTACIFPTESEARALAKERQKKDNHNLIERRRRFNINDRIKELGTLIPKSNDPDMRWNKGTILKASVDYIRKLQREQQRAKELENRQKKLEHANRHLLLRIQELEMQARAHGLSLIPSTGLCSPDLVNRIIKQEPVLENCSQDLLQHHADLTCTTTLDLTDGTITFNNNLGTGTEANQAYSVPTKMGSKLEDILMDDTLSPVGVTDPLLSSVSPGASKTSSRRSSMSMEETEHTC
MITF inh conf = MITF inhibitors, retest of hits, confirmation, biochemical, AlphaScreen, triplicate | shares compounds with MITF primary | AlphaScreen MITF homodimerization, biotin/His-MITF beads | inhibition, % at 2.6 µM | actives 16% (n = 4,700) | AID 1259372, 2018;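 active = inhibition above a cutoff derived from the DMSO control wells, cut at about 28% in these data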;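 note: 0% = MITF dimer wells with DMSO only; inhibitors lower the bead chemiluminescence by keeping MITF from dimerizing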
AlphaScreen DR = AlphaScreen optical interference compounds, dose response, counter-screen, biochemical, HTS; shares compounds with MITF primary; AlphaScreen optical interference counterscreen, cell-free; IC50, µM; actives 6% (n = 480); call rule not given here
AlphaScreen intf2 = AlphaScreen optical interference compounds, counter-screen for MITF inhibitor project, biochemical, triplicate; shares compounds with MITF primary; LysRS AlphaScreen counterscreen, signal interference; inhibition, % at 2.6 µM; actives 7.6% (n = 4,700); AID 1259376, 2018;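 active = inhibition above a cutoff derived from the DMSO control wells, cut at about 30% in these data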
* = called active by the depositor; x = not tested or not shown.

SMILES | GPR151 ag | FBW7 activator | TEAD-YAP block | MITF primary | MITF inh conf | AlphaScreen intf2 | others
COc1cc(/C=N/NC(=O)c2cccc(O)c2)cc(Br)c1O | -1.0 | 0.1 | -2.3 | 1.9 | x | x
COc1ccc(C)cc1NC(=O)c1ccc(-n2cnnn2)cc1 | 2.1 | -0.1 | -3.7 | 2.9 | x | x
COc1ccccc1C(=O)Nc1nc2ccc(NC(C)=O)cc2s1 | -0.3 | 0.1 | 12.4 | -25.5 | x | x
Cc1cc(C)n2nc(C(=O)Nc3ccc(Br)c(C)c3)nc2n1 | -1.8 | 0.6 | -47.6 | 50.9* | -7.4 | -8.3
c1ccc2cc(CN3CCOCC3)ccc2c1 | 0.6 | -0.2 | -17.4 | -4.7 | x | x
COc1ccc(C(N)c2nccn2C)cc1OC (configuration not stated) | -1.0 | -0.2 | -1.5 | 64.2* | 25.6 | 61.4*
O=C(NCC1CCCCC1)C1CCCN1C(=O)NC1CCCCC1 (configuration not stated) | 0.4 | -0.1 | 2.6 | 3.9 | x | x
CC1(C)CC(=O)C(/C=N/Nc2n[nH]c(=O)[nH]c2=O)=C(O)C1 | -0.9 | -0.7 | -15.4 | 94.8* | 34.1* | 97.6*
COc1ccc(C2CC(=O)n3nc(-c4ccc(Cl)cc4)nc3S2)cc1OC (configuration not stated) | 0.2 | 0.1 | -6.0 | 3.8 | x | x
CC(C)(C)OC(=O)N[C@H](C(=O)NCc1nc(-c2ccncc2)n[nH]1)c1ccccc1 | -0.2 | -0.1 | 9.3 | 2.2 | x | x
O=C(CCc1ccccc1)Nc1nnc(-c2cccs2)s1 | 1.1 | -0.5 | 0.4 | 55.2* | -0.5 | 11.7
O=C(Nc1nc(-c2ccccn2)cs1)C12CC3CC(CC(O)(C3)C1)C2 | -2.5 | -0.5 | -3.8 | 54.5* | 60.9* | 100.3*
Cc1ccc(CN2CCCC(C(=O)N3CCCCCC3)C2)cc1 (configuration not stated) | -0.4 | 0.2 | -0.5 | 64.0* | -5.9 | -6.1
Cc1ccc2n1CCN(c1nc(-c3ccc(Br)cc3)cs1)C2C (configuration not stated) | -0.6 | 0.1 | -9.6 | 4.0 | x | x
CCOc1ccc(/C=C(\C#N)C(=O)NC)cc1 | -0.3 | -0.1 | -33.6 | 13.2 | x | x
CCCOC(=O)CSC1=C(C#N)C(c2ccc3c(c2)OCO3)CC(=O)N1 (configuration not stated) | 3.3 | -0.1 | 0.6 | -1.5 | x | x
CC(C)C(C)NC(=O)CSc1nnc(NCc2ccccc2)s1 (configuration not stated) | 0.7 | 0.1 | -9.2 | 53.1* | 2.8 | 8.1
CCOC(=O)C1=C(N)OC2=C(C(=O)CCC2)C1c1ccc(Cl)cc1 (configuration not stated) | 0.0 | 0.1 | -0.6 | 89.2* | -3.9 | -1.4
CCOc1cccc(OCCCCN2CCN(C)CC2)c1 | -2.2 | -0.2 | 1.9 | 71.4* | 13.2 | 14.4
CCCc1c(C(=O)N[C@H]2C[C@H]3C(=O)N[C@@H](CC(C)C)C(=O)N3C2)cnn1-c1ccccc1 | 1.2 | -0.3 | 0.8 | -4.3 | x | x
c1coc(CN2CCN(C3CCCCC3)CC2)c1 | 0.0 | 0.1 | -1.9 | 64.0* | 7.0 | 2.1
CC(=O)NC1(c2ccccc2F)CCN(C(=O)CCC(=O)O)CC1 | -0.6 | 0.0 | 3.1 | 76.5* | 4.1 | 16.1
O=C(Nc1ccc2c(c1)oc1ccccc12)c1cc(Br)ccc1I | -1.2 | -0.1 | -5.8 | 0.3 | x | x
COC(=O)COc1ccc(NC(=O)c2ccc3c(c2)C(=O)N(CC(C)C)C3=O)cc1 | 0.3 | -0.1 | 7.6 | -0.8 | x | x
CCCN1CCCc2cc(CCNS(=O)(=O)c3cccs3)ccc21 | -1.0 | 0.0 | -3.4 | 58.5* | -6.0 | -2.8
SMILES | GPR151 ag | FBW7 activator | TEAD-YAP block | MITF primary | MITF inh conf | AlphaScreen intf2 | others
CN(C)CCNC(=O)Nc1ccccc1 | 1.1 | 0.4 | -3.8 | -12.5 | x | x
COc1cccc(CN2CCN(C3CCCC3)CC2)c1 | 0.7 | 0.1 | -3.9 | 64.9* | -7.2 | -2.8
O=C(Cc1cn(-c2ccc(N3CCOCC3)nn2)c2ccccc12)NCCCN1CCCC1=O | -1.1 | 0.2 | -7.6 | -5.5 | x | x
CSc1cccc(C(=O)N(CCn2cccn2)c2nc3c(C)cc(C)cc3s2)c1 | 0.0 | 0.0 | -6.7 | 95.4* | -14.1 | -5.4
CCC(C)NC(=O)c1oc(=O)c2ccccc2c1-c1ccccc1 (configuration not stated) | 0.4 | -0.1 | -9.1 | 11.0 | x | x
Cc1n[nH]c(=S)n1/N=C/c1ccccc1F | 2.5 | 0.2 | -10.9 | 70.0* | -8.5 | -1.6
CCN(c1ccccc1)c1c([N+](=O)[O-])ccc2nonc12 | -0.3 | -0.5 | -1.5 | 66.0* | 59.4* | 54.5*
CCOC(=O)C1=C(c2ccc(F)cc2)C(=O)c2ccccc2C1=O | 0.0 | -0.6 | 26.3 | 13.5 | x | x
O=C(O)CCN(CCC(=O)O)c1ccc(O)cc1 | 1.9 | -0.7 | -19.3 | 68.9* | 47.9* | -10.3 | AlphaScreen DR=>6.48
Nc1cccc(-c2cc(C(=O)Nc3ccc(N4CCOCC4)cc3)ccn2)c1 | 1.3 | 0.1 | -4.4 | -2.1 | x | x
COc1ccc(C(CNCC(=O)Nc2ccccc2-c2ccccc2)N2CCOCC2)cc1 (configuration not stated) | -1.4 | -0.2 | 4.8 | 82.6* | -15.0 | -1.1
CCOC(=O)c1[nH]c2ccccc2c1CC#N | 1.4 | 0.0 | 4.7 | 6.4 | x | x
COc1ccc(N=Cc2ccc([N+](=O)[O-])o2)c(OC)c1 | 1.5 | -0.2 | 8.7 | -3.1 | x | x
O=C(O)CCCC[C@H]1SC[C@H]2NC(=O)N[C@H]21 | 1.4 | -0.5 | -11.8 | 116.8* | 122.8* | 100.6*
COc1ccc(NC(=O)C(=O)N/N=C/c2ccc(C(=O)O)cc2)c(OC)c1 | -0.5 | 0.0 | 2.3 | 8.9 | x | x
COc1cccc(CN2CCN(C3CCC(C)CC3)CC2)c1OC (configuration not stated) | -0.9 | -0.3 | -12.3 | 70.1* | 17.1 | -3.0
COc1ccccc1C(=O)Nc1noc2nc(C)ccc12 | 1.6 | -0.3 | -12.2 | -0.7 | x | x
CC/C(C)=N\NC(=O)c1ccc(N)cc1 | 0.7 | 0.0 | -25.2 | 7.4 | x | x
CC(C)(C)c1csc(NC(=O)c2cc([N+](=O)[O-])cc([N+](=O)[O-])c2)n1 | -1.1 | -0.1 | 7.5 | -11.1 | x | x
O=C(O)c1cccc(-n2cccc2/C=C2/NC(=O)N(c3ccc(Cl)cc3)C2=O)c1 | -0.2 | -0.1 | -8.1 | 60.9* | 35.5* | 9.6 | AlphaScreen DR=>6.48
CCCc1nc2ccccc2c(NC(=O)CN2CCCC2)c1CC | 1.4 | 0.3 | -13.7 | 81.3* | 18.8 | -10.4
O=S(=O)(c1ccc2ccccc2c1)N1CCN(Cc2ccc(F)cc2)CC1 | 0.4 | -0.2 | 10.6 | 53.8* | 11.6 | 12.0
Cc1cccc(NC(=O)/C=C/C(=O)O)c1 | 1.6 | -0.1 | -12.1 | 8.0 | x | x

Assay outcomes from PubChem BioAssay.
